Compound activity as filed in PubChem BioAssay.
Most compounds without a hit are left out; they make up all but 8% or so of the library.
HT1080-NT tox = qHTS for induction of synthetic lethality in tumor cells producing 2HG: qHTS for the HT-1080-NT fibrosarcoma cell line | HT-1080-NT fibrosarcoma viability, CellTiter-Glo ATP luminescence, 48 h | Potency, µM (titrated, usually from 46.1 µM), without a hit: at the highest dose activity, negative = less viability, hits mostly cytotoxic | 360,000 tested, 1.6% active | AID 686970, 2013;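 note: NT is the 2HG producing partner of a matched IDH1 knockdown line; 0% = DMSO-treated cells and -100% = media-only wells without cells; nearly all actives have a fitted effect of over 55% in size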
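Compounds were tested in concentration-response format on HT-1080-NT cells for 48 hours at 37 degrees C. Cell viability came from CellTiter-Glo luminescence; curves were classified by r2, response magnitude and activity.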
HT1080 IDH1KD tx = qHTS for induction of synthetic lethality in tumor cells producing 2HG: qHTS for the HT-1080-IDH1KD cell line. HT-1080 IDH1 knockdown viability, ATP luminescence, 48 h. Potency, µM (top dose mostly 46.1 µM), without a hit: at the top dose activity, negative = toxicity, usual class: cytotoxic. 360,000 tested, 2% active. AID 686971, 2013;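 note: 0% = DMSO wells and -100% = cell-free medium wells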
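After a 2 h attachment period, IDH1KD HT-1080 cells took pin-transferred compound for 48 h at 37 °C; ATP-based luminescence after 10 min room-temperature reagent incubation reported viability.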
MCF10A rerep = A quantitative high throughput screen for small molecules that induce DNA re-replication in MCF 10a normal breast cells; Potency, µM (top dose mostly 46.1 µM), for the others: at the highest dose activity, positive = re-replication, hits mostly activators; MCF 10A DNA re-replication, Hoechst nuclear intensity, 48 h; 350,000 tested, 2.9% active; note: % of control where 0% means no effect; nearly all actives have a fitted effect of over 50% in size
SW480 rerep = A quantitative high throughput screen for small molecules that induce DNA re-replication in SW480 colon adenocarcinoma cells | 340,000 tested, 1.8% active | AID 624297, 2012 | SW480 DNA re-replication, Hoechst DNA content imaging, 48 h | Potency, µM (highest dose often 46.1 µM), for the others: at the highest dose re-replication activation, hits mostly activators; note: % of control where 0% means no effect; nearly all actives have a fitted effect of over 55% in size
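Per well, 250 cells were exposed to pinned compound for 48 hr. Nuclear DNA was visualised with Hoechst (40 min, 37 C) and total object intensity recorded by fluorescence scanning.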
KB-3-1 cytotox = qHTS assay for MDR1-selective chemotherapeutics: Primary screen using the parental adenocarcinoma cell KB-3-1 | Potency, µM (titrated, usually from 46.1 µM), usual class: cytotoxic | KB-3-1 viability, CellTiter-Glo ATP luminescence, 72 h | 400,000 tested, 1.4% active; note: % is set by controls: 0 for no effect and ±100 for the full control effect; nearly all actives have a fitted effect of over 60% in size
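KB-3-1 parental drug-naive adenocarcinoma cells in DMEM/10% FBS, incubated 72 h at 37 C with pin-transferred compounds across a concentration series. Viability by CellTiter-Glo luminescence; concentration-response curves fitted after normalization.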
KB-V1 MDR tox = qHTS assay for MDR1-selective chemotherapeutics: Primary screen using the drug-selected MDR subline cells KB-V1 | AID 1347076, 2019 | 400,000 tested, 3.4% active | Potency, µM (top dose mostly 46.1 µM), actives largely listed as cytotoxic | KB-V1 MDR cells viability, CellTiter-Glo, 72 h; note: % is set by controls: 0 for no effect and ±100 for the full control effect; nearly all actives have a fitted effect of over 60% in size
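KB-V1, DMEM (no phenol red) + 10% FBS; cpd pin-transferred, titration series; 72 h, 37 degrees C; CellTiter-Glo, luminescence. Data normalized, curve-fit.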
* hit, by the source's call; i = inactive; ? = inconclusive; . = no result shown; ! = not confirmed by another sample; [ ] = remark or other dose. Calls come from the whole dose curve; as a rule, active = well fitted curve in the direction sought with a large enough effect; inconclusive = small, poorly fitted or top-dose-only effect, or another doubt; inactive = no such curve, though single readings can be large; an effect the other way counts as inactive or inconclusive. Potency is the fitted concentration of half-maximal effect.

SMILES | HT1080-NT tox | HT1080 IDH1KD tx | MCF10A rerep | SW480 rerep | KB-3-1 cytotox | KB-V1 MDR tox
Cc1cccc(C(=O)Nc2ccc(N3CCC(N4CCCCC4)CC3)c(C(=O)O)c2)c1 | . | . | . | . | i | i
CN(CC(=O)Nc1ccc(F)cc1)c1ccc(S(=O)(=O)N2CCCCC2)cc1[N+](=O)[O-] | -22% | -22% | -3% | . | i | 13µM*
CCC(=O)c1ccccc1OCCCN1C(=O)NC(C)(C)C1=O | 5% | -3% | 5% | 8% | i | ?
Cc1cnc(C(=O)Nc2ccc(OC(F)(F)F)cc2)cn1 | -1% | -9% | 15% | 11% | 15µM* | ?
Cc1ccc(SCc2c(C#N)c3ccccc3n2C)cc1 | 17% | 1% | 13% | -7% | i | i
O=C1CC2(CCCCC2)Oc2ccc(Cl)cc21 | 1% | -3% | ? | 11% | i | i
CN(C)CCCNc1cc(C(C)(C)C)nc2c(-c3ccccc3)cnn12 | 21µM* | ? | ? | ? | i | i
O=C(C1CCCN(S(=O)(=O)c2ccccc2[N+](=O)[O-])C1)N1CCN(c2ccccc2)CC1 (stereo not given) | 1% | 12% | -11% | 20% | i | 5.8µM*
CC(C)C[C@H]1CNC(=S)N1CC1CCN(CC2CCCC2)CC1 | -2% | 7% | ? | 0.026µM* | i | i
Cn1c2ccccc2c2cc(/C=N/NC(=O)c3ccc(N)cc3)ccc21 | ? | ? | ? | ? | ? | i
CCCCCCC[N+](CC)(CC)CCCCc1ccc(Cl)cc1 | 6.5µM* | 6.5µM* | ? | 18% | ? | i
Cc1cccc(NC(=O)N2CCC(N3CCN(Cc4ccccc4)C(=O)C3=O)CC2)c1C | . | . | . | . | i | ?
COc1ccc(-c2nc3c4ccccc4n(CC(=O)N4CCN(c5ccccc5OC)CC4)c(=O)n3n2)cc1 | . | . | . | . | i | i
O=C(/C=C/c1ccc2c(c1)OCO2)c1ccc(O)cc1O | -7% | -40% | ? | ? | ? | i
Oc1cccc2ccc(Nc3ccccn3)nc12 | 5.8µM* | 5.8µM* | 5.8µM* | ? | 5.8µM* | ?
COc1ccc(-c2cc(NC=O)c3ncc(-c4cccc(C(F)(F)F)c4)n3c2)c(OC)c1 | ? | 13µM* | . | . | ? | ?
COC(/C=C/Nc1ccc(C)c(C)c1)=C(C#N)C#N | 6% | -5% | 1% | -3% | i | i
Cc1cc2ccccc2c[n+]1C | . | . | . | . | ? | i
COc1cccc2cc(C(=O)OC(C)C(=O)c3ccc(C)cc3)c(=O)oc12 (stereo not given) | 19% | 12% | 4% | 0% | i | i
COc1ccccc1C(=O)N(CN1CCCC1=O)c1cccc(Cl)c1 | 3% | -2% | 16% | -10% | i | i
O=C(O)c1ccccc1C(=O)NCc1ccc(F)cc1 | 1% | 10% | -21% | 0% | i | i
O=C(N/N=C/c1cccnc1)c1cc(Br)ccc1O | 17% | 17% | -5% | 1% | i | i
CCOC(=O)Cc1c(C)nc2c(-c3cccc(Br)c3)c[nH]n2c1=O | ? | ? | 7.3µM* | 18µM* | i | i
O=C(CCC1CCCC1)Nc1ccc([N+](=O)[O-])cn1 | 9% | 7% | 13% | -2% | i | i
CC1CC(=O)c2c(cc3c(-c4c(O)cc(O)c5c(O)c6c(cc45)OC(C)CC6=O)c(O)cc(O)c3c2O)O1 (stereo not given) | 4.6µM* | 5.2µM* | ? | 6.5µM* | ? | ?
SMILES | HT1080-NT tox | HT1080 IDH1KD tx | MCF10A rerep | SW480 rerep | KB-3-1 cytotox | KB-V1 MDR tox
COc1ccc2c(c1)C(C)(CCN)C(=O)N2C (stereo not given) | . | . | -6% | -20% | i | i
Cc1ccc2oc(C(=O)N(C)Cc3ccc(C)o3)c(C)c2c1 | -13% | 0% | 23µM* | ? | i | i
Cc1ccc(C)c(N2CCN(C(=O)C3CCN(S(=O)(=O)c4ccc5[nH]c(=O)oc5c4)CC3)CC2)c1 | . | . | . | . | i | i
COc1ccc(NC(=O)C23CCC(C)(C(=O)O2)C3(C)C)cc1 (stereo not given) | 4% | 2% | 0.52µM* | 5.2µM* | i | i
Cn1nnnc1Sc1ncnc2scc(-c3ccc(F)cc3)c12 | ? | 21µM* | ? | 10µM* | 8.2µM*! | ?
CO/N=C\CC(=O)Nc1ccc(Cl)c(Cl)c1 | 8.2µM* | 6.5µM* | 16µM* | 18µM* | 7.3µM* | ?
Cc1cccc(OCc2nnc(SCc3cc(=O)[nH]c4ccccc34)n2-c2ccccc2)c1 | 2% | -15% | 0% | -75% | i | 18µM*
O=C(Nc1cccc(S(=O)(=O)N2CCCCC2)c1)Nc1ccc(Cl)cc1Cl | 21µM* | 16µM* | 7.3µM* | ? | ? | ?
CC(C)(C)NC(=O)NC(=O)COC(=O)c1cc[n+]([O-])cc1 | 0% | 13% | 1% | -3% | i | i
CCOC(=O)N1CCC(NC(=O)c2cc(COc3ccc(F)cc3Cl)on2)CC1 | -1% | 0% | 12% | -8% | i | i
CCCCCCc1cc2cc(/C(N)=N/NC(=O)c3ccncc3)c(=O)oc2cc1O | -12% | -4% | 1.3µM* | 1.6µM* | i | i
COc1ccccc1-c1nc2cc3ccccc3cc2nc1-c1ccccc1OC | 9% | -1% | ? | 9.2µM* | i | i
CN1N=C(N)c2cn(C3OC(COP(=O)(O)O)C(O)C3O)c3ncnc1c23 (stereo not given) | -24% | ? | 4% | 1% | 1.8µM* | ?
O=C(Nc1nnc(-c2ccc(F)cc2)o1)c1ccc(S(=O)(=O)N2CCOCC2)cc1 | -15% | ? | 8% | 10µM* | 4.1µM* | ?
CN(C)CCCNc1nc2cc(-c3ccccc3)sc2c(=O)n1C | 9.2µM* | ? | . | . | i | i
